This is an account of results in PubChem BioAssay (NCATS).

Assay [1] deals with Lysosomal acid glucosylceramidase (Homo sapiens) (UniProt P04062). The assay is described as follows: Glucocerebrosidase-p2 (AID 348; in the data active = potency below about 10 µM; also: potency is read from the fitted curve at half-maximal effect). The conditions noted are these: purified GBA, blue fluorogenic substrate, 40 min. The method in brief: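 Compounds titrated from 0.6 nM upwards against 0.2 nM enzyme in pH 5.9 citric acid/KH2PO4, taurocholate, tween-20; blue fluorogenic substrate 80 uM, 40 min room temperature, stopped and read Ex 365/Em 440 for AC50.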

Assay [2] in a line: AP1 Signaling Pathway (AID 357; active = well fitted curve in either direction with a large enough effect, not every such curve was filed as active;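 also: ME-180 reporter cells stimulated with EGF at its EC50 level; % is scaled to controls: 0 for no effect and ±100 for the full control effect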). The following applies: ME-180 AP-1-bla reporter, EGF-induced, beta-lactamase ratio, 5 h; at 7.69 µM (top of the series) unless noted. The method in brief: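 A ratiometric CCF4 readout (405 nm excitation; 460 and 530 nm emission) quantified AP-1-driven beta-lactamase in ME-180 cells after 5 h with compound and EC50 EGF; AC50 values were derived for activators and inhibitors.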

In assay [3] the target is Cytochrome P450 1A2 (Homo sapiens) (UniProt P05177). The assay is described as follows: p450-cyp1a2 (AID 410; calls by dose curve; also: potency is read from the fitted curve at half-maximal effect). The conditions noted are these: recombinant CYP1A2, luciferin-ME demethylation, luminescence; series mostly up to 57 µM. The method in brief:
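Inhibition was calculated relative to 57 uM furafylline (full inhibition). The reaction used human CYP1A2 at 20nM with Luciferin-ME at its Km, 100uM, driven by an NADPH-regenerating system for 60 min at room temperature.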

Assay [4] can be described thus: NFAT Signaling Pathway (AID 444; active = well fitted curve in either direction with a large enough effect, not every such curve was filed as active;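 also: carbachol stimulus at about its EC50 of 1 µM final; % is scaled to controls: 0 for no effect and ±100 for the full control effect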). The conditions noted are these: Jurkat NFAT-bla M1, carbachol, beta-lactamase ratio, 5 h; at 7.69 µM (top of the series) unless noted. The method in brief:
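Jurkat cells with NFAT-driven β-lactamase reporter and co-expressed M1 receptor, stimulated with carbachol (final 1 uM, ~EC50), compound titration, 5 h at 37 °C. CCF4 loaded 1 h at RT; 460/530 nm ratio gave %activity and AC50.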

Assay [5] can be described thus: Stat Signaling Pathway (AID 446; active = well fitted curve in either direction with a large enough effect, not every such curve was filed as active;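 also: ME-180 cervical cancer cells given 40 pM IL-6 alongside compound; SIE-controlled beta-lactamase reporter measured as 460/530 nm FRET emission ratio; % is scaled to controls: 0 for no effect and ±100 for the full control effect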). The following applies: ME-180 SIE beta-lactamase reporter, IL-6 stimulated, 5 h; at 7.69 µM (top of the series) unless noted. A digest of the protocol: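 ME-180 cells carrying a SIE-driven beta-lactamase reporter are stimulated with 40 pM IL-6 for 5 h at 37C in the presence of compound. The 460/530 nm FRET substrate ratio is read after 2.5 h at RT. Data are normalised to 300 pM IL-6 and to 125 nM JAK inhibitor controls.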

The target in assay [6] is Glucocorticoid receptor (Homo sapiens) (UniProt P04150). The assay is described as follows: GR-GFP Redistribution (AID 450;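 active = compounds whose dose series gives a full or clear partial fitted curve of increased nuclear translocation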; also: potency is read from the fitted curve at half-maximal effect). The conditions noted are these: U2OS GR-GFP nuclear translocation, laser cytometry, 2 h.
For assay [7] the target is unchanged. The assay is described as follows: GR-EFC Redistribution (AID 451; calls by dose curve; also: potency is read from the fitted curve at half-maximal effect). The following applies: CHO-K1 GR-EFC translocation, beta-gal luminescence, 2 h. The method in brief:
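CHO-K1 cells expressing nuclear EA and GR-ED fragments of b-gal; compounds titrated up to 46 uM final, 2 h at 37 C. GR nuclear translocation read as complemented b-gal luminescence after 1 h RT detection.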

In assay [8] the target is Mitogen-activated protein kinase 10 (Mus musculus) (UniProt Q61831). The experiment in a line: JNK3 AlphaScreen Assay (AID 530; active = well fitted curve in either direction with a large enough effect, not every such curve was filed as active;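 also: kinase came from lysate of stimulated human HepG2 cells; signal reports phosphorylation of biotinylated GST-cJun 1-79 at Ser73 with 10 µM ATP; % is scaled to controls: 0 for no effect and ±100 for the full control effect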). The following applies: JNK3 lysate, c-Jun phosphorylation; series mostly up to 57.1 µM. A digest of the protocol: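 qHTS format: compounds tested as titrations against IL-1beta/TNF-alpha-activated HepG2 lysate JNK3 with biotin-GST-cJun substrate and 10 uM ATP at room temperature. Loss of anti-phospho-cJun AlphaScreen signal indicates inhibition.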
In general terms: Bead proximity is the source of the signal in Alpha formats.

The target in assay [9] is 3',5'-cyclic-AMP phosphodiesterase 4B (Homo sapiens) (UniProt Q07343). The assay is described as follows: qHTS Assay for Inhibitors of PDE-IV (AID 607; active = well fitted activation curve with a large enough effect in the main read-out, with a control signal flat, not every such curve was filed as active; also: % of control where 0% means no effect). The conditions noted are these: HEK293 ACTOne CNG channel cells, membrane potential fluorescence; series mostly up to 22.9 µM. The method in brief: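 HEK293 ACTOne cells with CNG channel (1000/well), endogenous PDE4; membrane potential dye, compounds up to 22.9 uM final. Fluorescence Ex 535/Em 590; RO 20-1724 (100 uM final) as reference.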
(In general: In qHTS, concentration-response curves come from the screen itself.)

Assay [10] has as its target Cytochrome P450 3A4 (Homo sapiens) (UniProt P08684). The assay is described as follows: qHTS Assay for Activators of Cytochrome P450 3A4 (AID 885). Also: nearly all actives have a fitted effect of over 65% in size. The following applies: recombinant CYP3A4, Luciferin-PPXE luminescence, 60 min; series mostly up to 57.1 µM. A digest of the protocol: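 Human CYP3A4 (20 nM) with Luciferin-PPXE at 25 uM (its KM) in 200 mM KPO4; 10 min compound preincubation, then NADPH regeneration and 60 min reaction at RT. Luciferin read by luminescence; normalized to 57 uM ketoconazole full inhibition.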

A short description of assay [11]: Confirmation and Secondary Assay for Modulators of Hemoglobin Beta Chain Splicing at IVS2 654 locus (AID 910).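 Also: HeLa cells stably carrying EGFP split by mutant beta-globin IVS2-654 intron; % of control where 0% means no effect.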 The following applies: HeLa EGFP-654 splicing reporter, GFP fluorescence, 48 h; series mostly up to 38.3 µM. A digest of the protocol:
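HeLa cells stably expressing EGFP interrupted by β-globin IVS2-654 intron, seeded overnight in Opti-MEM/2% FCS, then treated 2 days at 37 °C. Restored splicing read as total peak GFP intensity per well by laser scanning cytometry (488 nm excitation, 500–520 nm emission); 500 nM antisense PNA as control.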

Assay [12] in a line: Confirmation and Secondary Assay for Modulators of Hemoglobin Beta Chain Splicing at IVS2 705 locus (AID 930).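 Also: HeLa cells stably expressing the EGFP-705 splicing reporter; GFP fluorescence per well restored by corrected splicing of the IVS2-705 intron in EGFP; % of control where 0% means no effect.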 The following applies: HeLa EGFP-705 splicing reporter, GFP fluorescence, 48 h; series mostly up to 38.3 µM. The method in brief:
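Splice-correction reporter: EGFP cDNA split by beta-globin intron 2 bearing the 705 mutation, stably in HeLa. Compound incubation 2 days, 37C; fluorescent objects 5-250 µm summed per well.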

The nature of assay [13]: qHTS Assay for Lipid Storage Modulators (AID 1519; calls by dose curve). The following applies: Drosophila S3 cells, BODIPY lipid droplet/cell ratio, laser cytometry, cells loaded with oleic acid; for activity change, negative = inhibition: at 57.5 µM (top of the series). A digest of the protocol:
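Cells seeded at 5,000 per well were treated with compounds over a concentration series and loaded with oleic acid (400 uM, as added). Lipid droplet fluorescence (488 nm excitation, 500-530 nm channel) was read by laser-scanning cytometry and normalized to 20 uM Triacsin C.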

Assay [14] deals with Ubiquitin carboxyl-terminal hydrolase 1 (Homo sapiens) (UniProt O94782). The experiment in a line: Inhibitors of USP1/UAF1: Pilot qHTS (AID 504865).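 Also: rhodamine fluorescence freed from ubiquitin-rhodamine substrate followed over time; top concentration of the series differs between compounds; % is scaled to controls: 0 for no effect and ±100 for the full control effect; nearly all actives have a fitted effect of over 35% in size.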 The conditions noted are these: purified USP1/UAF1, Ub-rhodamine cleavage fluorescence; series mostly up to 54.9 µM. The method in brief: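 1nM USP1/UAF1 + cpd, 15 min RT; start w/ Ub-Rho 150nM final; kinetic FL 480/540 nm, 6 reads q60 s. Buffer 50mM HEPES pH 7.8, 0.5mM EDTA, 1mM TCEP, 0.01% Tween-20, 0.1 mg/ml BSA.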

Assay [15] can be described thus: Primary qHTS for small molecule stabilizers of the endoplasmic reticulum resident proteome: Secreted ER Calcium Modulated Protein (SERCaMP) assay (AID 1508630). Also: % is scaled to controls: 0 for no effect and ±100 for the full control effect. The conditions noted are these: SH-SY5Y GLuc-SERCaMP (Gaussia luciferase released on ER calcium loss) secretion, thapsigargin, luminescence; series mostly up to 38.4 µM. The method in brief: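 GLuc-SERCaMP-expressing SH-SY5Y cells, pretreated 16 h with compound, are challenged with thapsigargin to empty ER calcium stores; after 4 h, coelenterazine is added directly to the medium and luminescence is imaged.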

The target in assay [16] is Cytochrome P450 3A4 (Homo sapiens) (UniProt P08684). The experiment in a line: qHTS Assay for Inhibitors and Substrates of Cytochrome P450 3A4 (AID 884). Also: potency is read from the fitted curve at half-maximal effect; nearly all actives have a fitted effect of over 50% in size. The following applies: recombinant CYP3A4, Luciferin-PPXE luminescence; series mostly up to 57.1 µM. The method in brief: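 20 nM human CYP3A4 with 25 uM Luciferin-PPXE (at KM) in 200 mM KPO4, preincubated 10 min with compound; NADPH regeneration started a 60 min RT reaction. Luciferin detected by luminescence, normalized to 57 uM ketoconazole as full inhibition.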

A short description of assay [17]: qHTS Assay for Identification of Small Molecule Agonists for Hypoxia Response Element Signaling Pathway (AID 914; active = well fitted activation curve with a large enough effect in the signal ratio, with a control signal flat, not every such curve was filed as active; the % refers to the signal ratio; also: % of control where 0% means no effect). The following applies: ME-180 (cervical carcinoma) HRE-bla reporter, beta-lactamase ratio, CoCl2, 17 h; activation: stronger effect = higher value. The method in brief:
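Cells were plated overnight, pin-dosed with compound in a titration series, co-stimulated with EC50 CoCl2 and incubated 17 hours at 37 degrees Celsius. CCF4 substrate was then loaded, and AC50 values came from the 460nm/530nm ratio.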

The mark [18] stands for this setting: measured here: cell count channel max response.
Setting [19] is: measured here: lipid channel max response.

Structures are written as SMILES. Results filed as inconclusive are left out. The source made the active and inactive calls. Unless noted, calls follow the shape of the dose curve; as a rule, active = well fitted curve in the direction sought with a large enough effect; inconclusive = small, poorly fitted or top-dose-only effect, or another doubt; inactive = no such curve, though single readings can be large; an effect the other way counts as inactive or inconclusive.

Sequence of 3',5'-cyclic-AMP phosphodiesterase 4B (Homo sapiens) (Q07343 whole entry, looked up): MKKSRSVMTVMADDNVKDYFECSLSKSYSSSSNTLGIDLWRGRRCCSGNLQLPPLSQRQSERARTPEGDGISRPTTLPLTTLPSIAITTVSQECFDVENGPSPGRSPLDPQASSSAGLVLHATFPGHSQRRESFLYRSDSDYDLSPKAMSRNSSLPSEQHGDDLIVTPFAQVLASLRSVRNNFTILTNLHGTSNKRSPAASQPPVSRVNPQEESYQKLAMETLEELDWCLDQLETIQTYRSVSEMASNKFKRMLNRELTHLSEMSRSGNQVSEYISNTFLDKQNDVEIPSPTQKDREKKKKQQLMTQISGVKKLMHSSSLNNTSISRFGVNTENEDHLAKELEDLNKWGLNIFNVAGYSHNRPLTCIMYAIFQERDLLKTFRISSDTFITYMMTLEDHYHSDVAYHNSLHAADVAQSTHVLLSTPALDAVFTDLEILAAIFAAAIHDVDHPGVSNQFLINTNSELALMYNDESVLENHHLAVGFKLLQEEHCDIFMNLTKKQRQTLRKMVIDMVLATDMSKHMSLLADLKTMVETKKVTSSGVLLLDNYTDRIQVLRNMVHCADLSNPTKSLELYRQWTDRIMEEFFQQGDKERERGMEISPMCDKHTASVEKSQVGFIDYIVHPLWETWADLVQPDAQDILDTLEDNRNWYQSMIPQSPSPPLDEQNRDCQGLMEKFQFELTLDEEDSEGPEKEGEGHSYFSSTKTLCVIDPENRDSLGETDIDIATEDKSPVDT
Sequence of Lysosomal acid glucosylceramidase (Homo sapiens) (P04062 whole entry, looked up): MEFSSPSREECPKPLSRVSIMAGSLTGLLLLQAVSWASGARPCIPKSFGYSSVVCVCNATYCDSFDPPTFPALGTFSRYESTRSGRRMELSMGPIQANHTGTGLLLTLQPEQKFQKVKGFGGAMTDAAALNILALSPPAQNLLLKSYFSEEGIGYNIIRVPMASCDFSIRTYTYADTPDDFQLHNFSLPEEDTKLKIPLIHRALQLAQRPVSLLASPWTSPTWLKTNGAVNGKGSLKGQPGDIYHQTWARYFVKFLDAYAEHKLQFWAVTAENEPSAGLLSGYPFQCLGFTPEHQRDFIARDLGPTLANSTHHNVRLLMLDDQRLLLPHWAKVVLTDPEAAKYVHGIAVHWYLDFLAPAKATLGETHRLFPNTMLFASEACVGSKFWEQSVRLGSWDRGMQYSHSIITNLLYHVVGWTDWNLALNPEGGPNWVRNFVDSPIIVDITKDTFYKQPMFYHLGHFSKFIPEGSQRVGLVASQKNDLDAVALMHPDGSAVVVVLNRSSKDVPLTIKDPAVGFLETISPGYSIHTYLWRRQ
Sequence of Cytochrome P450 3A4 (Homo sapiens) (P08684 whole entry, looked up): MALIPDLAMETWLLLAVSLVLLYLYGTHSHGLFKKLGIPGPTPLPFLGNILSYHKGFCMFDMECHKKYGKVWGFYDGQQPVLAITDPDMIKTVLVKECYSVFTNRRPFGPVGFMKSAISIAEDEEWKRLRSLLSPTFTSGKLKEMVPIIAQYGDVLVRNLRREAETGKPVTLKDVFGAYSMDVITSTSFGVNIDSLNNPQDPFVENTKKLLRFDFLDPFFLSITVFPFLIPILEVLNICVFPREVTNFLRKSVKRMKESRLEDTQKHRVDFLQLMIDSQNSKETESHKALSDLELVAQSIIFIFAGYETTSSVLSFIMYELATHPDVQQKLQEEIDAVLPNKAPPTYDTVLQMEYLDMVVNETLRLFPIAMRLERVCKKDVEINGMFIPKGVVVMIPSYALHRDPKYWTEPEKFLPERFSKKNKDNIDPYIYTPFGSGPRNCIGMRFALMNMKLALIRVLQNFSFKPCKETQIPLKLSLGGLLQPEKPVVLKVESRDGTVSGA
Sequence of Cytochrome P450 1A2 (Homo sapiens) (P05177 whole entry, looked up): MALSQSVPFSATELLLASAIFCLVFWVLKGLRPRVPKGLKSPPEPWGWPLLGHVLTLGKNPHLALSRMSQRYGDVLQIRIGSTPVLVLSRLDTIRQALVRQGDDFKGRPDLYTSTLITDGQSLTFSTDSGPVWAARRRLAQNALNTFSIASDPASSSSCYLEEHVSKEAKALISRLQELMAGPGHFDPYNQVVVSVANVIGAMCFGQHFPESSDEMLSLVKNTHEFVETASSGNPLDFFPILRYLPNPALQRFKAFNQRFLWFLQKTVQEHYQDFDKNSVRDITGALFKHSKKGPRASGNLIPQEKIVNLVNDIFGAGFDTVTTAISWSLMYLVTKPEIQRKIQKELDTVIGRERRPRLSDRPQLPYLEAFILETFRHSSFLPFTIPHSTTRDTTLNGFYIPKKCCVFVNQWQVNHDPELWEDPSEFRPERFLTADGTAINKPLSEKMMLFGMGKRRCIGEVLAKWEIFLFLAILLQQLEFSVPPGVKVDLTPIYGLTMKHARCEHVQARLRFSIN
Sequence of Glucocorticoid receptor (Homo sapiens) (P04150 whole entry, looked up): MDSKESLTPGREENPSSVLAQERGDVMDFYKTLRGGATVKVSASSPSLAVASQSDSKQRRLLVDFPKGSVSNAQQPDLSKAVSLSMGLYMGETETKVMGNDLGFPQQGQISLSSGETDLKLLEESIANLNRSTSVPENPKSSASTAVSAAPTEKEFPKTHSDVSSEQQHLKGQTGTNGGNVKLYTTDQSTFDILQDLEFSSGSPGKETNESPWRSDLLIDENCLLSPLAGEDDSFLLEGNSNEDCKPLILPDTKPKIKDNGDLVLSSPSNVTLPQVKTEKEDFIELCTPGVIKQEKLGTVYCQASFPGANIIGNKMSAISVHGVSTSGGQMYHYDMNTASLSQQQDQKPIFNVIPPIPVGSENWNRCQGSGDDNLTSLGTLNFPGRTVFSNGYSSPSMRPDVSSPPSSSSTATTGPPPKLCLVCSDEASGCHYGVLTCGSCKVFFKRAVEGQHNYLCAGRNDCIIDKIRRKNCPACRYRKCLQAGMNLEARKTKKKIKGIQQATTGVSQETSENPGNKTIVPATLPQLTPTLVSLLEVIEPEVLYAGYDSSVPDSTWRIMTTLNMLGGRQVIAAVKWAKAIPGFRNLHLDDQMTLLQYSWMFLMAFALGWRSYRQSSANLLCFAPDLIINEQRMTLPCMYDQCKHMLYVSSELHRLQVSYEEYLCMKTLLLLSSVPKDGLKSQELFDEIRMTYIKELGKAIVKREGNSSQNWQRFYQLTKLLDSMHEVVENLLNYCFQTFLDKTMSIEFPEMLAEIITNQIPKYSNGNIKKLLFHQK
Sequence of Ubiquitin carboxyl-terminal hydrolase 1 (Homo sapiens) (O94782 whole entry, looked up): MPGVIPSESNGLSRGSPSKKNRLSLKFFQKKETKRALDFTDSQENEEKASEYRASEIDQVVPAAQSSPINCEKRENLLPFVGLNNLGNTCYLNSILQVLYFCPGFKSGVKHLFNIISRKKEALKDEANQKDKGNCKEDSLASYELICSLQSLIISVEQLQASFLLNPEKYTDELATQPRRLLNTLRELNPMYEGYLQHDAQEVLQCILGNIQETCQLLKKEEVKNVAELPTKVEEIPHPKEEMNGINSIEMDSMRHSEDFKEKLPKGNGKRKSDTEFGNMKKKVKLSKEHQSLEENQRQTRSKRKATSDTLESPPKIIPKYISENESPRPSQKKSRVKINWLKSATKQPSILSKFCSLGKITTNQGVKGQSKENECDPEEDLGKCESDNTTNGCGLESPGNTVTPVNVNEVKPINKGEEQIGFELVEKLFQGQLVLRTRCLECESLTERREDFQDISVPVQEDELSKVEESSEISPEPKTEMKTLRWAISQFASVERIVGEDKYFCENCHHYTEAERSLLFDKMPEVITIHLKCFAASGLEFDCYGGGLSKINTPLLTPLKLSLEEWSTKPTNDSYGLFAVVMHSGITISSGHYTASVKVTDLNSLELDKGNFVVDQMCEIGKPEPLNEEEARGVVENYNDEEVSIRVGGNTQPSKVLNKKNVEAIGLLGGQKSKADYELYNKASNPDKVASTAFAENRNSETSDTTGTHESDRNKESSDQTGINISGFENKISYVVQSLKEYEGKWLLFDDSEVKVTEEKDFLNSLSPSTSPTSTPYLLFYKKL

Regarding `CNc1ncncc1-c1ccccc1OC`, the Potency in assay [1] was > 11.4 µM (inactive); in [3], 1.58 µM (active); in assay [6] it was > 46 µM (inactive); in assay [7] it was > 46 µM (inactive). Further, the activity change, negative = inhibition in [2] was -10.6% (inactive); in assay [4] it was 8.73% (inactive); in [13], 5.61% (inactive). Also, the activity, negative = inhibition in assay [5] is 6.99% (inactive). Further, the outcome in assay [8], in [11] and in assay [12] was inactive. Moreover, the Potency result in [9], in assay [10], in assay [14] and in assay [15] was “inactive” each time. The figures for the max response in assay [13] (setting [18]) and in assay [13] (setting [19]) were 8.32% and 13.5%, respectively.
With `COc1ccc(CNc2cc(-c3ccoc3)ncn2)c(OC)c1`, the Potency in [1] was > 11.4 µM (inactive); in [3] it was 15.8 µM (active); in assay [6], > 46 µM (inactive); in assay [7], > 46 µM (inactive). Also, the activity change, negative = inhibition in [2] is -15.9% (inactive); in assay [4], 0.143% (inactive); in [13] it was 8.38% (inactive). In assay [5], the activity, negative = inhibition was 19.9% (inactive). Also, in [8], the outcome was inactive. Also, the Potency entry in [10], in [14] and in [15] was “inactive” throughout. For the same compound, the max response in assay [13] (setting [18]) worked out at 31.5%; in [13] (setting [19]), 38.7%.
Take `COc1cccc(-c2cc(NCc3cccs3)ncn2)c1`: the Potency in assay [1] was > 11.4 µM (inactive); in assay [3], 1.26 µM (active); in assay [6], > 46 µM (inactive); in assay [7], > 46 µM (inactive); in assay [16], 7.94 µM (active). For the same compound, the activity change, negative = inhibition in assay [2] was 3.15% (inactive); in assay [4] it was 17% (inactive); in assay [13] it was 9.36% (inactive). Further, the activity, negative = inhibition in [5] is -4.26% (inactive). Moreover, the compound was called inactive in assay [8], in [11] and in assay [12]. Besides, the Potency entry in assay [10], in [14] and in assay [15] was “inactive” throughout. Besides, the activation in assay [17] was -6.23% (inactive). The max response in assay [13] (setting [18]) came to 10.6%; in [13] (setting [19]), 25%.
On to `FC(F)(F)c1ccccc1-c1cc(N2CCNCC2)ncn1`, for which the Potency in assay [1] was > 11.4 µM (inactive); in assay [3], 5.01 µM (active); in [6], > 46 µM (inactive); in assay [7] it was > 46 µM (inactive). Further, the results for the activity change, negative = inhibition in assay [2], in assay [4] and in [13] were 10.3% (inactive), 5.38% (inactive) and 9.89% (inactive), respectively. Also, the activity, negative = inhibition in [5] was 3.09% (inactive). The compound was classed as inactive in [8], in [11] and in assay [12]. The Potency entry in assay [9], in [14] and in assay [15] was “inactive” in each case. The max response in [13] (setting [18]) was 13.9%; in assay [13] (setting [19]) it was 24.8%.
Consider `Cc1noc(C)c1-c1cc(NCc2ccccc2)ncn1`, for which the Potency was > 11.4 µM (inactive) in [1], 5.01 µM (active) in assay [3], > 46 µM (inactive) in assay [6] and > 46 µM (inactive) in assay [7]. The activity change, negative = inhibition was -3.94% (inactive) in assay [2], -10.6% (inactive) in assay [4] and 9.87% (inactive) in assay [13]. For the same compound, in assay [5], the activity, negative = inhibition is -12.8% (inactive). Further, the compound was classed as inactive in assay [8], in assay [11] and in assay [12]. The Potency entry in assay [9], in assay [14] and in [15] was “inactive” in each case. Further, the max response in assay [13] (setting [18]) stood at 11.1%; in [13] (setting [19]) it was 18%.
In the case of `CN(C)Cc1ccccc1-c1nccc(N(C)C)n1`, the Potency was > 11.4 µM (inactive) in assay [1], 12.6 µM (active) in assay [3], > 46 µM (inactive) in assay [6] and > 46 µM (inactive) in [7]. Moreover, the activity change, negative = inhibition in [2] was 23.3% (inactive); in [4] it was -0.313% (inactive); in [13] it was 2.35% (inactive). Moreover, in assay [5], the activity, negative = inhibition is 10.1% (inactive). Besides, the compound was classed as inactive in assay [8], in assay [11] and in assay [12]. The Potency result in assay [9], in assay [14] and in [15] was “inactive” in each case. Further, the max response worked out at 4.56% in assay [13] (setting [18]) and 7.89% in assay [13] (setting [19]).
